From PubChem BioAssay
The list is not random: actives were taken first. Their share in the collection is about 4.6%.
HSF1 inh: HSF1 inhibition; NIH3T3-HGL HSE-luciferase, MG132-induced, luminescence 8 h; stronger effect = lower value; AID 2098; actives 0.77% (n = 300,000); activity change, negative = inhibition, % at 7.5 µM (by protocol);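 active means more than half of replicate wells show activity change below -50%, luminescence cut by over half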;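 further: luciferase reports HSF-1 transcriptional activity via heat shock element; 0% = median of DMSO wells and -100% = zero luminescence signal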
GAA850 FXN act: frataxin GAA850 promoter activation; HEK293 lucGAA850 FXN promoter luciferase reporter, 24 h; percent of 10 µM SAHA response; activation, % at 6 µM; actives 0.56% (n = 360,000);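 active means activation above the average of all compounds screened plus 3 SD, cutoff fixed separately per campaign, cut at about 7.5% in these data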;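 further: 0% = DMSO wells and 100% = 10 µM SAHA wells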
AHR activator: activators of human aryl hydrocarbon receptor; AID 2796; AHR-responsive luciferase reporter cells, luminescence; actives 2.5% (n = 320,000); activation, % at 5 µM; in the data active means activation above about 47%;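 further: 0% = vehicle wells and 100% = reference agonist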
HSF1 activator: increases HSF-1 driven luciferase reporter signal; NIH3T3-HGL HSF-1 luciferase reporter, MG132, 8 h; 100% = twice DMSO control signal; activation, % at 9 µM; actives 1.7% (n = 300,000); AID 504408;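 active means mean replicate activation of at least 50% with a set share of replicates each reaching 50%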;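 further: 0% = median of the neutral control wells and 100% = twice that signal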
Active calls of the source: *; ? = inconclusive; . = no result given.

SMILES	HSF1 inh	GAA850 FXN act	AHR activator	HSF1 activator
COc1ccc2c(c1OC)C(=O)N(c1ccccn1)C2	21	4	52*	42
COC(=O)Nc1ccc(S(=O)(=O)Nc2ccc(O)cc2)cc1	-6	2	-1	-14
Cc1c(C(=O)NCc2cccnc2)sc2nc(-c3ccccc3)cn12	12	5	12	27
COc1ccc(-c2cc(=O)c3cc(OC)c(OC)cc3[nH]2)cc1	1	2	62*	-11
COc1ccc(OC)c(Nc2nc3ccc(C)cc3n3cnnc23)c1	19	-1	22	74*
Oc1ccc(/C=N/Nc2nc(-c3cccnc3)nc3ccccc23)c(O)c1	3	-4	7	19
COc1cccc(/C=N/Nc2snc(SC)c2C#N)c1O	28	-2	39	42
CCSc1nnc(NC(=O)CSC2=NN3CCCC(=O)N=C3S2)s1	-5	2	0	-4
COC(=O)c1cc(NC(=O)CN(c2ccccc2OC)S(=O)(=O)c2ccccc2)ccc1Cl	9	-3	4	16
O=C1CC(c2nc3ccccc3[nH]2)CN1c1ccccc1 (configuration not stated)	-5	0	3	26
CCOC(=O)c1[nH]c2ccccc2c1NC(=S)Nc1ccccc1C	-2	3	59*	-2
O=C(Nc1ccc(Br)cc1)c1cccn1-c1ncc(C(F)(F)F)cc1Cl	4	-4	62*	12
COC(=O)c1ccccc1NC(=O)c1ccc(-c2cccc(Cl)c2)o1	6	0	2	-6
COc1ccccc1-c1cc(C(F)(F)F)nc(S(=O)(=O)CCCC(=O)N2CCOCC2)n1	?	0	-8	-60
COc1ccc(CN(C)C(=O)CNC(=O)c2ccc(C)cc2)cc1	-7	0	1	5
Cc1ccc2nc(SCc3nnc(-c4ccccc4)o3)[nH]c2c1	4	2	38	2
O=C(/C=C/c1cn(-c2ccccc2)nc1-c1cccnc1)c1ccco1	97	0	9	119*
O=C(CN1C(=O)/C(=C/c2ccccc2)SC1=S)Nc1cccnc1	-19	2	7	-1
O=[N+]([O-])c1cccc(-c2cn(-c3ccccc3)c(=S)[nH]2)c1	33	3	74*	74*
Oc1ccc(Nc2nc(-c3cccnc3)cs2)cc1	33	9.0*	74*	35
Cc1sc2nc(-c3ccccc3)[nH]c(=O)c2c1-c1ccccc1	-1	.	48*	0
Cc1cc(Br)ccc1SCC(=O)OCC(=O)Nc1ccccc1C#N	18	0	14	4
Cc1cc(Nc2ccc3c(c2)OCCO3)c2cc(Cl)ccc2n1	-58*	-6	41	-58
O=C(NP(=O)(N1CCCC1)N1CCCC1)C1=C(N2CCOCC2)/C(=C/c2cccc([N+](=O)[O-])c2)CC1	22	3	8	21
Cc1ccc(C(=O)Nc2nc(-c3cccnc3)cs2)o1	9	2	70*	17
SMILES	HSF1 inh	GAA850 FXN act	AHR activator	HSF1 activator
Cc1cc(Nc2cccc(Cl)c2)nc(N2CCOCC2)n1	4	1	52*	-12
CCCCCCCC(=O)NNC(=O)Cc1ccccc1	-8	1	0	-6
N#Cc1c(NC(=O)CSc2nnc(-c3ccccc3)o2)sc2c1CCCC2	52	4	12	76*
COc1ccc(CCNC(=O)c2ccc(N(C)S(=O)(=O)c3ccc(C)cc3)cc2)cc1	-55*	0	4	-69
COc1cc(/C=N/n2cc(-c3ccccc3)[nH]c2=S)cc(OC)c1O	1	-1	23	-3
COc1ccc(N(CC(=O)Nc2cccnc2)S(C)(=O)=O)cc1	-3	1	7	-6
CCOC(=O)c1cc(-c2ccc(N3CCOCC3)cc2)nn1-c1ccccc1	3	3	7	22
COc1cc(NC(=O)Cn2ncc3c2-c2ccccc2OC3)cc(OC)c1OC	-1	-3	8	2
COc1ccc(-c2cc(C#N)nc(N3CCN(C)CC3)n2)cc1	18	1	73*	33
Fc1ccc(C2Nc3cccc4cccc(c34)N2)cc1	-9	-1	51*	-14
O=C(Nc1ccc2cn[nH]c2c1)c1ccccc1F	26	4	105*	40
Cc1ccccc1N(CC(=O)NCc1ccco1)C(=O)CCC(=O)Nc1nccs1	-5	0	5	13
CCOC(=O)c1[nH]c2cc3c(cc2c1NC(=O)CN1CCN(CCO)CC1)OCO3	-4	-2	22	-2
C/C(=N\Nc1c(Cl)c(Cl)nc(C(=O)O)c1Cl)c1ccc(O)cc1	-6	1	50*	-1
CC(C)=CCc1c(O)cc2c(=O)c3ccc(O)cc3oc2c1O	-37	2	62*	-37
CC(=O)c1cccc(NC(=O)c2ccc3c(Cl)c4c(nc3c2)CCCC4)c1	20	1	-1	43
Brc1ccc(-c2nnc3sc(CNCc4ccc5c(c4)OCO5)cn23)cc1	-3	1	65*	6
Cc1cccc(-c2ocnc2C(=O)N2CCN(C(=O)c3cccs3)CC2)c1	-87*	-1	12	-89
CCc1ccc2c(c1)C(=O)c1ccccc1C2=O	40	8	43	81*
O=C(CNc1ccccc1)N/N=C/c1c[nH]c2ccccc12	-6	0	50*	9
CCOC(=O)NC(CC(=O)O)c1ccc(OCC)cc1 (configuration not stated)	-3	-1	0	-8
Cn1c(NCc2c[nH]c3ccccc23)nc2ccccc21	13	1	74*	20
Cc1ccc(C(=O)NC(=S)Nc2ccccc2C(F)(F)F)cc1	-11	0	-3	-5
CCCn1c(NC(=O)c2ccc(F)cc2)nc2ccccc21	3	3	53*	16
N#C/C(=C/c1ccc(Sc2nc3ccccc3[nH]2)o1)c1cccc(F)c1	22	0	4	32
SMILES	HSF1 inh	GAA850 FXN act	AHR activator	HSF1 activator
Nc1cc(=O)[nH]c(SCC(=O)Nc2ccc(Br)cc2)n1	-8	1	3	-21
Cc1sc(N/N=C/c2cccs2)nc1-c1ccccc1	11	2	78*	26
Clc1ccc2[nH]c3c(c2c1)CCc1cn[nH]c1-3	33	-2	96*	46
O=C(c1ccc(-n2cnnn2)cc1)N1CCCCC1	-5	2	4	1
Cn1c(C(C#N)C(=O)c2ccco2)nc2ccccc21 (configuration not stated)	17	6	77*	37
Cc1ncsc1CCOC(=O)c1ccccc1	6	4	-4	13
CC(=O)Nc1ccc2nc(NC(=O)c3ccc([N+](=O)[O-])o3)sc2c1	19	2	58*	21
CN1C(C)(C)CC(=NOC(=O)c2ccccc2)CC1(C)C	-6	1	1	3
Cc1cn(Cc2ccccc2Cn2cc(C)c(=O)[nH]c2=O)c(=O)[nH]c1=O	27	1	0	71*
COc1cc2c(cc1OC)-c1cc(Nc3ccc4c(c3)OCCO4)nc(=O)n1CC2	-72*	-9	-6	-75
CSCc1ccc(C(=O)Nc2ccc(C(N)=O)cc2)cc1	14	1	13	55*
CC(=O)Nc1cccc(NC(=O)c2oc3ccccc3c2C)c1	16	.	113*	26
